Results from PubChem BioAssay (NCI).
This is part of a sample that, as a whole, favours compounds with a hit. Of some 83,000 tested, about 20% had one in any assay.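 Interpretation: 100, growth as untreated; towards 0, rising growth inhibition; 0, no net growth; 0 to -100, cell death. Compounds scoring below 10 were considered active.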 Active and inactive are the calls of the source.

Assays:
Test in all cases: NCI-60 one-dose screen, 48 h (100 = growth as untreated, 0 = no growth, -100 = all killed)
Settings in all cases: 10 µM unless noted
HCT-15 colon = tested on: HCT-15 colon
HT29 colon = tested on: HT29 colon
SNB-75 CNS = tested on: SNB-75 CNS
SNB-19 CNS = tested on: SNB-19 CNS
U251 CNS = tested on: U251 CNS
PC-3 prostate = tested on: PC-3 prostate
SK-MEL-5 melanoma = tested on: SK-MEL-5 melanoma
UACC-62 melanoma = tested on: UACC-62 melanoma
LOX IMVI melanoma = tested on: LOX IMVI melanoma
SK-MEL-28 melanoma = tested on: SK-MEL-28 melanoma

Measured: growth

COc1ccc2[nH]cc(-c3nc(-c4c[nH]c5c(Cl)nccc45)cs3)c2c1
inactive: HT29 colon 15.8% | SNB-75 CNS 54.1% | SNB-19 CNS 63.9% | U251 CNS 17.5% | PC-3 prostate 31% | SK-MEL-5 melanoma 55.6% | UACC-62 melanoma 52% | LOX IMVI melanoma 13.2% | SK-MEL-28 melanoma 42%
active: HCT-15 colon -16.1%

c1ccc(CCNc2c3ccccc3nc3ccccc23)cc1
inactive: HCT-15 colon 23.3% | HT29 colon 22.1% | SNB-75 CNS 67.6% | SNB-19 CNS 39.5% | U251 CNS 41.1% | PC-3 prostate 35.7% | SK-MEL-5 melanoma 64.7% | UACC-62 melanoma 53.2% | LOX IMVI melanoma 17.6% | SK-MEL-28 melanoma 67.7%

O=C(Nc1ccc(Br)cc1)C1=NCCCCN1
inactive: HCT-15 colon 62.2% | HT29 colon 86% | SNB-75 CNS 88.6% | SNB-19 CNS 97.3% | U251 CNS 91.6% | PC-3 prostate 74.4% | SK-MEL-5 melanoma 93.3% | UACC-62 melanoma 58.8% | LOX IMVI melanoma 35.5% | SK-MEL-28 melanoma 114%

Cc1cccc(Oc2ccc(Nc3ncnc4ccc(NC(=O)CN5CCN(C)CC5)cc34)cc2Cl)c1
active: HCT-15 colon 5.82% | HT29 colon -30.1% | U251 CNS 9.58% | SK-MEL-5 melanoma -76.7% | UACC-62 melanoma -27.4% | LOX IMVI melanoma -94.2% | SK-MEL-28 melanoma -84.6%
inactive: SNB-75 CNS 80.8% | SNB-19 CNS 28.4% | PC-3 prostate 33.1%

CCOC(=O)c1ccccc1-c1c2ccc(=[N+](C)C)cc-2oc2cc(N(C)C)ccc12
inactive: HCT-15 colon 70.2% | SNB-19 CNS 18.2% | U251 CNS 14.6% | LOX IMVI melanoma 94.6% | SK-MEL-28 melanoma 32%
active: HT29 colon -0.175% | SNB-75 CNS 7.68% | PC-3 prostate 5.32% | SK-MEL-5 melanoma -68.1% | UACC-62 melanoma 9.47%

CCNc1ccc(-c2nc3ccccc3n3cccc23)cc1
inactive: HCT-15 colon 82.5% | HT29 colon 80% | SNB-75 CNS 67.6% | SNB-19 CNS 92.2% | U251 CNS 82.9% | PC-3 prostate 68.9% | SK-MEL-5 melanoma 71.2% | UACC-62 melanoma 66.2% | LOX IMVI melanoma 73.4% | SK-MEL-28 melanoma 86.5%

CC(=O)Oc1ccc(OC(C)=O)c2ccccc12
inactive: HCT-15 colon 99.1% | HT29 colon 107% | SNB-75 CNS 105% | SNB-19 CNS 91.9% | U251 CNS 89% | PC-3 prostate 54.8% | SK-MEL-5 melanoma 60.2% | UACC-62 melanoma 78% | LOX IMVI melanoma 81.2% | SK-MEL-28 melanoma 111%

CCOc1c(OC)cc2c(c1O)C(=O)N[C@@H]1[C@@H](O)[C@@H](O)[C@H](O)C[C@@H]21
inactive: HCT-15 colon 102% | HT29 colon 100% | SNB-75 CNS 93.5% | SNB-19 CNS 99% | U251 CNS 96.7% | PC-3 prostate 100% | SK-MEL-5 melanoma 101% | UACC-62 melanoma 93.1% | LOX IMVI melanoma 98.1% | SK-MEL-28 melanoma 105%

C=C(C)[C@@H]1CC[C@]2(C)[C@H](CC=C3[C@@H]4CC(C)(C)CC[C@]4(CO)CC[C@]32C)[C@@]1(C)CCCN
inactive: SNB-75 CNS 39.7% | SNB-19 CNS 79.5% | PC-3 prostate 21.3% | SK-MEL-5 melanoma 55.4% | UACC-62 melanoma 98.8%
active: HCT-15 colon -71.6% | HT29 colon -52.8% | U251 CNS -86.8% | LOX IMVI melanoma -97.2% | SK-MEL-28 melanoma -88.4%

COc1cc2c(cc1OCCCCN1CCN(C(=S)SCCC(C#N)(c3ccccc3)c3ccccc3)CC1)N=C[C@@H]1CCCN1C2=O
active: HCT-15 colon -55.5% | HT29 colon -65.6% | SNB-75 CNS -82.3% | SNB-19 CNS -14.5% | U251 CNS -81.9% | PC-3 prostate -16.1% | SK-MEL-5 melanoma -98.3% | UACC-62 melanoma -22.7% | LOX IMVI melanoma -83.2% | SK-MEL-28 melanoma -70.2%

CCOC(=O)c1c(C)nc2ccccc2c1/C=C/c1cccs1
inactive: HCT-15 colon 58.6% | HT29 colon 76.3% | SNB-75 CNS 80.1% | SNB-19 CNS 83.5% | U251 CNS 81.2% | PC-3 prostate 60.4% | SK-MEL-5 melanoma 21% | UACC-62 melanoma 50.7% | LOX IMVI melanoma 73.1% | SK-MEL-28 melanoma 106%

CC(=O)ON1CCCC(P(=O)(OCCSC(=O)C(C)(C)C)OCCSC(=O)C(C)(C)C)C1=O (stereo not given)
inactive: HCT-15 colon 12.1% | HT29 colon 19.3% | SNB-75 CNS 52% | SNB-19 CNS 19% | PC-3 prostate 48.1% | UACC-62 melanoma 20.4% | LOX IMVI melanoma 25.8% | SK-MEL-28 melanoma 30.7%
active: U251 CNS 6.6% | SK-MEL-5 melanoma -2.99%

COc1ccc(CCN2C(=O)/C(=C/c3ccc(C4Oc5ccccc5C5CC(c6ccccc6)=NN54)cc3)SC2=S)cc1 (stereo not given)
inactive: HCT-15 colon 105% | HT29 colon 105% | SNB-75 CNS 101% | SNB-19 CNS 94.2% | U251 CNS 101% | PC-3 prostate 98% | SK-MEL-5 melanoma 101% | UACC-62 melanoma 97.5% | LOX IMVI melanoma 96.6% | SK-MEL-28 melanoma 117%

CCNc1nc(O)c(/C=C2\C=Nc3ncccc32)s1
active: HT29 colon 4.26% | SNB-75 CNS -71.8% | SNB-19 CNS 9.99% | U251 CNS -9.45% | PC-3 prostate 2.3% | SK-MEL-5 melanoma 9.15% | UACC-62 melanoma -16% | LOX IMVI melanoma 1.75% | SK-MEL-28 melanoma -17.2%
inactive: HCT-15 colon 16%

CC1=C2[C@@H](CC1)[C@]1(C)O[C@@](c3ccccc3)(C[C@H]1OC(=O)CO)[C@H]2OC(=O)/C=C/c1ccccc1
active: SNB-75 CNS -50.7%
inactive: HCT-15 colon 92.6% | HT29 colon 87.2% | SNB-19 CNS 96.1% | U251 CNS 88.4% | PC-3 prostate 63.2% | SK-MEL-5 melanoma 88.9% | UACC-62 melanoma 79% | LOX IMVI melanoma 82.1% | SK-MEL-28 melanoma 117%

Cc1c(CN)cc(-c2ccc(Cl)cc2)n1-c1ccccc1
inactive: HCT-15 colon 80.9% | HT29 colon 103% | SNB-75 CNS 78.5% | SNB-19 CNS 84.7% | U251 CNS 79.9% | PC-3 prostate 89.4% | SK-MEL-5 melanoma 82.4% | UACC-62 melanoma 57% | LOX IMVI melanoma 67% | SK-MEL-28 melanoma 114%

COc1ccc(/C=C/C(=O)c2cc(OC)c(OC)c(OC)c2)cc1OCC(=O)Nc1nc2ccc(OC(F)(F)F)cc2s1
inactive: HCT-15 colon 11.7% | HT29 colon 20.1% | SNB-19 CNS 12.9% | PC-3 prostate 33.4% | UACC-62 melanoma 60% | SK-MEL-28 melanoma 36.4%
active: SNB-75 CNS -33.1% | U251 CNS -45.9% | SK-MEL-5 melanoma 2.06% | LOX IMVI melanoma -22.9%

CC1(C)CC[C@]2(CO)CC[C@]3(C)[C@H](CC[C@@H]4[C@@]5(C)CCCNC(C)(C)[C@@H]5CC[C@]43C)[C@H]2[C@H]1O
inactive: HCT-15 colon 34.3% | HT29 colon 17.6% | SNB-75 CNS 80.1% | SNB-19 CNS 97.6% | U251 CNS 56.1% | PC-3 prostate 64.7% | SK-MEL-5 melanoma 92.8% | UACC-62 melanoma 95.9% | LOX IMVI melanoma 69.4% | SK-MEL-28 melanoma 93.9%

CC/C(Cc1ccccc1)=C(\c1ccc(OCCCN(C)C)cc1)c1ccc(OC(=O)NCc2ccccc2)cc1
inactive: SNB-75 CNS 69.4% | SNB-19 CNS 76.3% | U251 CNS 35.7% | PC-3 prostate 64.5% | SK-MEL-5 melanoma 74.4% | UACC-62 melanoma 85% | LOX IMVI melanoma 15.5% | SK-MEL-28 melanoma 90%
active: HCT-15 colon 4.38% | HT29 colon 7.12%

CN1CCN(CCCOc2cccc3nc(Nc4ccc(F)c(F)c4)ccc23)CC1
active: HCT-15 colon -79.9% | HT29 colon -69.5% | SNB-75 CNS -5.9% | SNB-19 CNS -17.4% | U251 CNS -70.3% | PC-3 prostate -43.6% | SK-MEL-5 melanoma -100% | UACC-62 melanoma -75.4% | LOX IMVI melanoma -87.7% | SK-MEL-28 melanoma -82.3%

Cc1ccc2nc(/C(C#N)=C(/CCCO)NC(Cc3ccccc3)C(=O)OCc3ccccc3)[nH]c(=O)c2c1 (stereo not given)
inactive: HCT-15 colon 117% | HT29 colon 130% | SNB-75 CNS 113% | SNB-19 CNS 90.4% | U251 CNS 104% | PC-3 prostate 115% | SK-MEL-5 melanoma 73.3% | UACC-62 melanoma 99.1% | LOX IMVI melanoma 98.5% | SK-MEL-28 melanoma 96.4%

Cc1ccc(-c2nc3nc(-c4ccccc4)nc(N4CCCN(S(C)(=O)=O)CC4)c3o2)cc1
inactive: HCT-15 colon 73.3% | HT29 colon 58.4% | SNB-75 CNS 17.4% | SNB-19 CNS 86.5% | U251 CNS 69.7% | PC-3 prostate 68.3% | SK-MEL-5 melanoma 89.4% | UACC-62 melanoma 81.7% | LOX IMVI melanoma 71.7% | SK-MEL-28 melanoma 70.9%

Cc1ccc(NC(=O)Cn2c(Br)nc3c2c(=O)n(C)c(=O)n3C)cc1
inactive: HCT-15 colon 45.8% | HT29 colon 55.2% | SNB-19 CNS 50.7% | PC-3 prostate 30.3% | SK-MEL-5 melanoma 25.6% | UACC-62 melanoma 45.5% | SK-MEL-28 melanoma 52%
active: SNB-75 CNS 5.65% | U251 CNS 4.05% | LOX IMVI melanoma -9.57%

C[C@]1(O)CC(=O)[C@]2(O)C3=C(C=C[C@]2(O)C1)C(=O)c1c(O)cccc1C3=O
inactive: SNB-75 CNS 20% | SNB-19 CNS 101% | U251 CNS 72.4% | PC-3 prostate 72.8% | UACC-62 melanoma 16.5%
active: HCT-15 colon -45.5% | HT29 colon 3.93% | SK-MEL-5 melanoma -53.7% | LOX IMVI melanoma -51.5% | SK-MEL-28 melanoma -37.4%

CCN(CC)c1ccc(/C=N/NC(=O)Cc2ccc(Nc3ccnc(C(F)(F)F)c3)cc2)c(O)c1
inactive: HCT-15 colon 33.2% | HT29 colon 33.1% | SNB-19 CNS 30.9% | U251 CNS 25.7% | PC-3 prostate 53.3% | SK-MEL-5 melanoma 27.1% | UACC-62 melanoma 20.6% | SK-MEL-28 melanoma 31.7%
active: SNB-75 CNS 5.89% | LOX IMVI melanoma 6.64%

Cn1c2c(c3ccc(Cl)c(Cl)c31)C(C#N)C(C)(C)NC2=O (stereo not given)
active: SK-MEL-5 melanoma 5.3%
inactive: HCT-15 colon 96.1% | HT29 colon 88.5% | SNB-75 CNS 76.6% | SNB-19 CNS 91.8% | U251 CNS 91.1% | PC-3 prostate 95.1% | UACC-62 melanoma 66.6% | LOX IMVI melanoma 84.4% | SK-MEL-28 melanoma 105%
